From article PMC9911399, “Two distinct binding modes provide the RNA-binding protein RbFox with extraordinary sequence specificity”
Residue numbers refer to the chain shown, from its start. In all, about 16,000 sequences were measured (“ka relative to ugcaugu”: median about 0.096, highest 2% from about 0.35 on). What follows is part of a selection rich in the highest values, with near analogues and random picks from the rest.

T1: RBFOX1 RRM RbFoxmut (Fox-RRM*) (Homo sapiens, UniProt Q9NWB1 109-208, R118D;E147R;N151S;E152T)
T1 sequence: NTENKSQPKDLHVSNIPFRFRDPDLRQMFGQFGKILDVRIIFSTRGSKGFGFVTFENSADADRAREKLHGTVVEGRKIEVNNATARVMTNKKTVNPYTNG

B1: GGUCGGG (DNA:RNA)
RNA: GGGAGACCGGAAUUCAGAUUGUCCGGUCGGGUUAAAUCCCGUCGUAGCCACCA
DNA 1: CAATCTGAATTCCGGTCTCCC
DNA 2: TGGTGGCTACGACGGGATT
B2: GGGACGG (DNA:RNA)
RNA: B1 RNA with U27G, C28A, G29C
DNA 1: CAATCTGAATTCCGGTCTCCC
DNA 2: TGGTGGCTACGACGGGATT
B3: GGUUUGG (DNA:RNA)
RNA: B1 RNA with C28U, G29U
DNA 1: CAATCTGAATTCCGGTCTCCC
DNA 2: TGGTGGCTACGACGGGATT
B4: GGUUUUU (DNA:RNA)
RNA: B1 RNA with C28U, G29U, G30U, G31U
DNA 1: CAATCTGAATTCCGGTCTCCC
DNA 2: TGGTGGCTACGACGGGATT
B5: GUCCGGU (DNA:RNA)
RNA: B1 RNA with G26U, U27C, G31U
DNA 1: CAATCTGAATTCCGGTCTCCC
DNA 2: TGGTGGCTACGACGGGATT
B6: GGUUUUG (DNA:RNA)
RNA: B1 RNA with C28U, G29U, G30U
DNA 1: CAATCTGAATTCCGGTCTCCC
DNA 2: TGGTGGCTACGACGGGATT
B7: GGUUUGU (DNA:RNA)
RNA: B1 RNA with C28U, G29U, G31U
DNA 1: CAATCTGAATTCCGGTCTCCC
DNA 2: TGGTGGCTACGACGGGATT
B8: CGGUUUG (DNA:RNA)
RNA: B1 RNA with G25C, U27G, C28U, G29U, G30U
DNA 1: CAATCTGAATTCCGGTCTCCC
DNA 2: TGGTGGCTACGACGGGATT
B9: UACCCGA (DNA:RNA)
RNA: B1 RNA with G25U, G26A, U27C, G29C, G31A
DNA 1: CAATCTGAATTCCGGTCTCCC
DNA 2: TGGTGGCTACGACGGGATT
B10: GGUCCCA (DNA:RNA)
RNA: B1 RNA with G29C, G30C, G31A
DNA 1: CAATCTGAATTCCGGTCTCCC
DNA 2: TGGTGGCTACGACGGGATT
B11: GGAGCAG (DNA:RNA)
RNA: B1 RNA with U27A, C28G, G29C, G30A
DNA 1: CAATCTGAATTCCGGTCTCCC
DNA 2: TGGTGGCTACGACGGGATT
B12: UGAAUGC (DNA:RNA)
RNA: B1 RNA with G25U, U27A, C28A, G29U, G31C
DNA 1: CAATCTGAATTCCGGTCTCCC
DNA 2: TGGTGGCTACGACGGGATT
B13: CGAAUGC (DNA:RNA)
RNA: B1 RNA with G25C, U27A, C28A, G29U, G31C
DNA 1: CAATCTGAATTCCGGTCTCCC
DNA 2: TGGTGGCTACGACGGGATT
B14: GAUUGCU (DNA:RNA)
RNA: B1 RNA with G26A, C28U, G30C, G31U
DNA 1: CAATCTGAATTCCGGTCTCCC
DNA 2: TGGTGGCTACGACGGGATT
B15: UAAAUGC (DNA:RNA)
RNA: B1 RNA with G25U, G26A, U27A, C28A, G29U, G31C
DNA 1: CAATCTGAATTCCGGTCTCCC
DNA 2: TGGTGGCTACGACGGGATT
B16: GGAAUGC (DNA:RNA)
RNA: B1 RNA with U27A, C28A, G29U, G31C
DNA 1: CAATCTGAATTCCGGTCTCCC
DNA 2: TGGTGGCTACGACGGGATT
B17: GAUGCUU (DNA:RNA)
RNA: B1 RNA with G26A, C28G, G29C, G30U, G31U
DNA 1: CAATCTGAATTCCGGTCTCCC
DNA 2: TGGTGGCTACGACGGGATT
B18: GCAAUGC (DNA:RNA)
RNA: B1 RNA with G26C, U27A, C28A, G29U, G31C
DNA 1: CAATCTGAATTCCGGTCTCCC
DNA 2: TGGTGGCTACGACGGGATT
B19: GAAAUGC (DNA:RNA)
RNA: B1 RNA with G26A, U27A, C28A, G29U, G31C
DNA 1: CAATCTGAATTCCGGTCTCCC
DNA 2: TGGTGGCTACGACGGGATT
B20: GAAUGCU (DNA:RNA)
RNA: B1 RNA with G26A, U27A, C28U, G30C, G31U
DNA 1: CAATCTGAATTCCGGTCTCCC
DNA 2: TGGTGGCTACGACGGGATT
B21: UUAAUGC (DNA:RNA)
RNA: B1 RNA with G25U, G26U, U27A, C28A, G29U, G31C
DNA 1: CAATCTGAATTCCGGTCTCCC
DNA 2: TGGTGGCTACGACGGGATT
B22: GUAAUGC (DNA:RNA)
RNA: B1 RNA with G26U, U27A, C28A, G29U, G31C
DNA 1: CAATCTGAATTCCGGTCTCCC
DNA 2: TGGTGGCTACGACGGGATT
B23: GAAUUGC (DNA:RNA)
RNA: B1 RNA with G26A, U27A, C28U, G29U, G31C
DNA 1: CAATCTGAATTCCGGTCTCCC
DNA 2: TGGTGGCTACGACGGGATT
B24: AUGCCGC (DNA:RNA)
RNA: B1 RNA with G25A, G26U, U27G, G29C, G31C
DNA 1: CAATCTGAATTCCGGTCTCCC
DNA 2: TGGTGGCTACGACGGGATT
B25: ACACGGC (DNA:RNA)
RNA: B1 RNA with G25A, G26C, U27A, G31C
DNA 1: CAATCTGAATTCCGGTCTCCC
DNA 2: TGGTGGCTACGACGGGATT
B26: UUUUCCC (DNA:RNA)
RNA: B1 RNA with G25U, G26U, C28U, G29C, G30C, G31C
DNA 1: CAATCTGAATTCCGGTCTCCC
DNA 2: TGGTGGCTACGACGGGATT
B27: GGGACUG (DNA:RNA)
RNA: B1 RNA with U27G, C28A, G29C, G30U
DNA 1: CAATCTGAATTCCGGTCTCCC
DNA 2: TGGTGGCTACGACGGGATT
B28: UCCAGUU (DNA:RNA)
RNA: B1 RNA with G25U, G26C, U27C, C28A, G30U, G31U
DNA 1: CAATCTGAATTCCGGTCTCCC
DNA 2: TGGTGGCTACGACGGGATT
B29: CGAUCAG (DNA:RNA)
RNA: B1 RNA with G25C, U27A, C28U, G29C, G30A
DNA 1: CAATCTGAATTCCGGTCTCCC
DNA 2: TGGTGGCTACGACGGGATT
B30: AUUGUAA (DNA:RNA)
RNA: B1 RNA with G25A, G26U, C28G, G29U, G30A, G31A
DNA 1: CAATCTGAATTCCGGTCTCCC
DNA 2: TGGTGGCTACGACGGGATT
B31: UUUGUUC (DNA:RNA)
RNA: B1 RNA with G25U, G26U, C28G, G29U, G30U, G31C
DNA 1: CAATCTGAATTCCGGTCTCCC
DNA 2: TGGTGGCTACGACGGGATT

molecular target: T1, RBFOX1 RRM RbFoxmut (Fox-RRM*); experiment: EMSA; HiTS-Eq, 1 nM pool, 10 min; buffer printed only for the single-RNA assays: 10 mM Tris pH 7.5, 150 mM NaCl, 3.4 mM EDTA, 0.001% NP-40, 30 C; settings: tags: His6 N-terminal (pET28a); label: 5' 32P
Procedure, shortened: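 Purified RbFox RRM (wild type or mutant) was equilibrated for 10 min in 50 µL with 1 nM of a 5′-radiolabelled pool of RNA with 7 randomized nucleotides, its flanks annealed to DNA oligonucleotides, across increasing protein concentrations. Free RNA was separated by 8% native PAGE, excised, reverse-transcribed, PCR-barcoded and sequenced on an Illumina HiSeq 2500. Relative association constants came from read-count changes of each variant against the control reaction, normalised to the cognate motif.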

Row | Binder | binding signal
1 | B1 | 0.0602 KA relative to UGCAUGU
2 | B2 | 0.0996 KA relative to UGCAUGU
3 | B3 | 0.277 KA relative to UGCAUGU
4 | B4 | 0.056 KA relative to UGCAUGU
5 | B5 | 0.132 KA relative to UGCAUGU
6 | B6 | 0.191 KA relative to UGCAUGU
7 | B7 | 0.366 KA relative to UGCAUGU
8 | B8 | 0.633 KA relative to UGCAUGU
9 | B9 | 0.066 KA relative to UGCAUGU
10 | B10 | 0.0504 KA relative to UGCAUGU
11 | B11 | 0.0829 KA relative to UGCAUGU
12 | B12 | 0.485 KA relative to UGCAUGU
13 | B13 | 0.856 KA relative to UGCAUGU
14 | B14 | 0.141 KA relative to UGCAUGU
15 | B15 | 0.0677 KA relative to UGCAUGU
16 | B16 | 0.686 KA relative to UGCAUGU

Row | Binder | binding signal
17 | B17 | 0.0831 KA relative to UGCAUGU
18 | B18 | 0.0545 KA relative to UGCAUGU
19 | B19 | 0.072 KA relative to UGCAUGU
20 | B20 | 0.634 KA relative to UGCAUGU
21 | B21 | 0.118 KA relative to UGCAUGU
22 | B22 | 0.127 KA relative to UGCAUGU
23 | B23 | 0.119 KA relative to UGCAUGU
24 | B24 | 0.11 KA relative to UGCAUGU
25 | B25 | 0.115 KA relative to UGCAUGU
26 | B26 | 0.0312 KA relative to UGCAUGU
27 | B27 | 0.266 KA relative to UGCAUGU
28 | B28 | 0.0717 KA relative to UGCAUGU
29 | B29 | 0.0789 KA relative to UGCAUGU
30 | B30 | 0.154 KA relative to UGCAUGU
31 | B31 | 0.0935 KA relative to UGCAUGU
